Experimental findings from PubChem BioAssay (NCI) are described below.

This is part of a sample that, as a whole, favours compounds with a hit. Of some 83,000 tested, about 20% had one in any assay.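 Step 1: grow cells in 96-well plates. Step 2: add test compound at a single concentration. Step 3: incubate 48 h. Step 4: record percent growth.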 Values without a mark were called inactive. Calls of active or inactive are those of the source. The calls were made as follows: active = growth percent below 10; inactive = the rest.

Test in all cases: NCI-60 one-dose screen, 48 h (100 = growth as untreated, 0 = no growth, -100 = all killed)
In assay [1] the test system is HCT-15 colon. Conditions: 10 µM unless noted.
The test system of assay [2] is HT29 colon. The settings on record: 10 µM unless noted.
In assay [3] the test system is SNB-75 CNS. The settings on record: 10 µM unless noted.
The test system of assay [4] is SNB-19 CNS. Conditions: 10 µM unless noted.
The subject of assay [5] is U251 CNS. The settings on record: 10 µM unless noted.
Assay [6] concerns PC-3 prostate. Conditions: 10 µM unless noted.
For assay [7], the system named is SK-MEL-5 melanoma. The settings on record: 10 µM unless noted.
Assay [8] concerns UACC-62 melanoma. Conditions: 10 µM unless noted.
In assay [9] the test system is LOX IMVI melanoma. The settings on record: 10 µM unless noted.
Assay [10] concerns SK-MEL-28 melanoma. The settings on record: 10 µM unless noted.
Assay [11] has as its system EKVX NSCLC. Conditions: 10 µM unless noted.
Assay [12] has as its system SN12C renal. The settings on record: 10 µM unless noted.
Assay [13] concerns UO-31 renal. Conditions: 10 µM unless noted.
In assay [14] the test system is TK-10 renal. Conditions: 10 µM unless noted.
For assay [15], the system named is ACHN renal. Conditions: 10 µM unless noted.
Assay [16] has as its system CAKI-1 renal. The settings on record: 10 µM.
For assay [17], the system named is A498 renal. Conditions: 10 µM unless noted.
Assay [18] deals with CCRF-CEM leukemia. Conditions: 10 µM unless noted.
For assay [19], the system named is MOLT-4 leukemia. The settings on record: 10 µM unless noted.
Assay [20] has as its system SK-MEL-2 melanoma. The settings on record: 10 µM unless noted.

For `C=CCn1c(SCC(=O)Nc2cccc(C(=O)/C=C/c3ccc(C)cc3)c2)nc2ccccc2c1=O`, the growth in assay [1] was 62%; in [2] it was 72.7%; in assay [3] it was 78.4%; in [4], 81.7%; in assay [5] it was 72%; in assay [6], 72.5%. The growth is 97.2% in assay [7]; 76.7% in assay [8]; 73.8% in assay [9]; 95.3% in assay [10]; 91.5% in assay [11]; 91.5% in assay [12]. Besides, the growth is 63.9% in [13]; 105% in assay [14]; 89.5% in assay [15]; 80% in assay [16]; 85.9% in assay [17]; 98.4% in assay [18].
In the case of `O=c1cc(-c2ccccc2)nc2sc(-c3c[nH]c4ccc(F)cc34)nn12`, the growth in assay [1] was 67.8%; in [2], 73.2%; in assay [3], -37.9% (active); in assay [4], 77.5%; in assay [5], 57.9%; in assay [6], 64.9%. Further, the growth in assay [7] was 69.8%; in assay [8] it was 68.1%; in assay [9], 72%; in assay [10] it was 67.7%; in [11], 52%; in [12], 56.6%. Further, the growth in [13] was 20.3%; in [14], 50.9%; in assay [15], 30%; in assay [16] it was 60.5%; in [17], 88.8%.
For `CCOC(=O)CC(=O)CSC1=NC2C(NN1)N(C)C(=O)N2C` (configuration not stated), the growth in assay [1] is 63%; in [2] it was 62.9%; in assay [3], 99%; in assay [4] it was 97.4%; in assay [5] it was 98.6%; in assay [6], 89.4%. Moreover, the growth in [7] is 99.6%; in assay [8], 89.4%; in assay [9] it was 92.9%; in [10] it was 89.3%; in [11], 56.2%; in [12], 91.6%. The growth in [13] was 57.2%; in [14] it was 104%; in assay [15], 82.6%; in assay [16], 88.5%; in assay [17], 118%; in assay [18] it was 38.8%.
On to `C=CCn1c(SCC(=O)Nc2cccc(C(=O)/C=C/c3ccc(Br)cc3)c2)nc2ccccc2c1=O`, for which the growth was 76.3% in assay [1]; 83.9% in assay [2]; 61.8% in assay [3]; 76.8% in [4]; 74.6% in [5]; 79.4% in [6]. Besides, the growth in assay [7] was 98.4%; in assay [8], 73.4%; in assay [9], 74.8%; in assay [10], 98.2%; in assay [11], 106%; in [12] it was 88.8%. Further, the growth in assay [13] was 71.2%; in assay [14], 102%; in assay [15], 84.5%; in assay [16], 73.7%; in [17], 89.3%; in [18], 95.5%.
For `CCN1C(=O)N(CC)C2C1NN=C1SC(c3ccccc3)=CC(=O)N12` (configuration not stated), the growth in assay [1] was 19.2%; in [2] it was -8.74% (active); in assay [3], 14%; in assay [4], 31.8%; in assay [5] it was 14.5%; in [6], 17.1%. Moreover, the growth in assay [7] was 38.2%; in [8], 19.4%; in assay [9] it was 40.1%; in assay [10], 59.5%; in assay [11], 45.6%; in [12] it was 36.7%. Also, the growth in assay [13] was 43.3%; in assay [14], 62.8%; in assay [15], 45.2%; in assay [16], 37.5%; in assay [17], -7.16% (active); in assay [18], 13.2%. In addition, the growth in assay [19] was 18.2%.
Take `CCN1C(=O)N(CC)C2SC(N/N=C/c3ccccc3)=NC21` (configuration not stated): the growth is 16.9% in assay [1]; -0.975% (active) in assay [2]; 37.4% in [3]; 27.3% in assay [4]; 17.1% in assay [5]; 28% in assay [6]. Moreover, the growth is 12.1% in [7]; 37% in [8]; 17.3% in [9]; 58.1% in assay [10]; 9.45% (active) in assay [20]; 34.4% in [12]. Also, the growth in assay [13] was 54.6%; in assay [15] it was 36%; in assay [16] it was 40.1%; in assay [17], -19.2% (active); in [18], 16.7%; in [19] it was 21.4%.
For `COc1ccc([C@@H]2[C@@H](O)C(=O)N2c2cc(OC)c(OC)c(OC)c2)cc1`, the growth in assay [1] was 12.4%; in assay [2] it was 1.28% (active); in assay [3], 50.7%; in assay [4], 31.6%; in assay [5], 4.38% (active); in assay [6], 16.2%. In addition, the growth is -28.6% (active) in [7]; 20.3% in assay [8]; 16.3% in assay [9]; 61% in assay [10]; 51.2% in assay [11]; 24.6% in assay [12]. Moreover, the growth in [13] is 29.9%; in [14], 74.5%; in [15] it was 26.8%; in assay [16], 25.6%; in assay [17], -20.8% (active); in assay [18], 24%.
`COc1cc2c3c(n(CCCN4CCCCC4)c(=O)c2cc1OC)-c1cc2c(cc1C3=O)OCO2`: the growth is -84.2% (active) in [1]; -96.9% (active) in [2]; -85.3% (active) in assay [3]; -72.3% (active) in assay [4]; -92.5% (active) in [5]; -87% (active) in assay [6]. The growth in assay [7] is 60.8%; in [8] it was 59.2%; in assay [9], -74% (active); in assay [10] it was -79.4% (active); in assay [11], -56.2% (active); in assay [12], -72.1% (active). Also, the growth in assay [13] is -89.3% (active); in assay [14], -87.2% (active); in assay [15], -96.7% (active); in [16], -82.9% (active); in [17] it was 70.9%; in assay [18] it was -11.6% (active).
Regarding `CS(=O)(=O)c1nccc(-c2c(-c3ccc(F)c(OCCc4ccccc4)c3)nc3sccn23)n1`, the growth in assay [1] is 83.1%; in assay [2], 91.3%; in assay [3], 108%; in [4], 81.7%; in assay [5], 105%; in [6] it was 41.7%. Also, the growth in [7] is 98%; in assay [8] it was 83.9%; in assay [9], 75.2%; in [10], 57.3%; in assay [11] it was 59.5%; in assay [12], 83.7%. The growth is 85.5% in assay [13]; 100% in [14]; 90% in assay [15]; 84% in assay [16]; 90.4% in assay [17]; 84.2% in assay [18].
`Cc1ccc(NC(=O)c2cc(/C=C/C(=O)NO)cc(C(F)(F)F)c2)cc1Nc1nccc(-c2cccnc2)n1`: the growth in assay [1] was 55.2%; in [2], 7.3% (active); in assay [3], -5.81% (active); in assay [4] it was -0.0394% (active); in assay [5], -65.1% (active); in assay [6], 18.9%. For the same compound, the growth in [7] is -88% (active); in assay [8], -41.3% (active); in assay [9], -68.2% (active); in [10], -7.78% (active); in assay [11], 28%; in [12], 2.25% (active). For the same compound, the growth in assay [13] was 18.8%; in [14], 15.2%; in assay [15], 18.5%; in assay [16] it was 6.2% (active); in [17], -46.9% (active); in [18], 5.21% (active). Also, in assay [19], the growth is 5.15% (active).
For the compound `CC(=O)C1=NN(c2ccc(Cl)cc2)C(=O)CN1C`, the growth in assay [1] was 100%; in assay [2], 102%; in assay [3], 106%; in [4], 103%; in assay [5], 97.6%; in [6], 98.1%. For the same compound, the growth in assay [7] is 102%; in assay [8], 97.7%; in assay [9], 98.3%; in assay [10], 102%; in assay [20], 102%; in [11] it was 95.7%. The growth in [13] is 93%; in [14], 91.2%; in assay [15], 99.4%; in [16], 95.7%; in assay [19], 107%.
With `COc1cc2c3c(n(CCCN4CCC[C@H]4C(N)=O)c(=O)c2cc1OC)-c1cc2c(cc1C3=O)OCO2`, the growth was 11.9% in [1]; 6.94% (active) in assay [2]; 12% in [3]; 21.2% in assay [4]; -21.6% (active) in assay [5]; 39.7% in assay [6]. The growth is -46.1% (active) in assay [7]; -43.5% (active) in assay [8]; -28.3% (active) in assay [9]; 52.1% in [10]; 36.2% in assay [11]; 17% in assay [12]. Moreover, the growth in [13] was 17.5%; in assay [14] it was 59%; in [15] it was 0.589% (active); in assay [16], 14.6%; in assay [17], -31% (active); in assay [18] it was -4.01% (active).
Turning to `O=C1c2c(c3c4ccc(Br)cc4oc3c3[nH]c4ccccc4c23)C(=O)N1CCO`, the growth in assay [1] was 53%; in assay [2] it was 58.3%; in [3], 88.7%; in assay [4], 32.8%; in assay [5], 23.5%; in [6], 51.6%. Moreover, the growth in assay [7] was 17.3%; in [8], 23.5%; in [9] it was 7.54% (active); in [10] it was 70.2%; in [11] it was 53.7%; in assay [12] it was 34%. Further, the growth was 25.6% in assay [13]; 107% in [14]; 12% in [15]; 23.6% in assay [16]; 52.4% in assay [17]; 21.7% in assay [18].
As for `CCNCCCn1c2c(c3cc(OC)c(OC)cc3c1=O)C(=O)c1cc(OC)cnc1-2`, the growth in assay [1] was 22%; in assay [2], -60.9% (active); in assay [3], 17.1%; in assay [4] it was 25.3%; in assay [5], -16.1% (active); in assay [6], 46.5%. For the same compound, the growth in [7] was -18.2% (active); in assay [8] it was 5.63% (active); in [9], -8.19% (active); in [10], 64.7%; in assay [11], 43.3%; in assay [12], 20.8%. Further, the growth in assay [13] is 18%; in [14], 64.4%; in [15] it was 6.11% (active); in assay [16] it was 18.3%; in assay [17], 15.8%; in assay [18], 8.89% (active).
